These results are taken from PubChem BioAssay (Tox21).

Values joined by “and” are separate entries in the source; they are usually repeats but may differ in a detail not shown here. Equal values may be shown once. Records with an inconclusive call do not appear. Values without a mark were called inactive. Active and inactive are the calls of the source. Unless noted, calls come from the whole dose curve; as a rule, active = well fitted curve in the direction sought with a large enough effect in the repeat runs; inconclusive = weak or mixed curves; inactive = no such curve, though single readings can be large; an effect the other way counts as inactive or inconclusive.

Assay [1] has as its target Luciferin 4-monooxygenase (Photinus pyralis) (UniProt P08659). Put plainly: qHTS assay to identify small molecule inhibitors of firefly luciferase (AID 1224835). Note: nearly all actives have a fitted effect of over 25% in size. Note: potency is the fitted concentration of half-maximal effect. In a few lines:
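Quantitative HTS format; KM concentrations of both substrates. Purified P. pyralis FLuc activity quantified from luminescence images.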
Background: Quantitative high-throughput screening tests each substance at several concentrations.

A short description of assay [2]: qHTS assay to identify small molecule agonists of the constitutive androstane receptor (CAR) signaling pathway - cell viability counter screen (AID 1224836). Note: nearly all actives have a fitted effect of over 45% in size. Note: potency is the fitted concentration of half-maximal effect. The procedure, abridged:
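HepG2-CYP2B6-hCAR, 2500 cells/well, 4 h pre-incubation; cpd 15 conc + PK11195 0.75 uM final; 23 h, 37 C/5% CO2; CellTiter-Fluor, fluorescence.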

The nature of assay [3]: qHTS assay to identify small molecule antagonists of the constitutive androstane receptor (CAR) signaling pathway - cell viability counter screen (AID 1224837). Note: nearly all actives have a fitted effect of over 45% in size. Note: potency is the fitted concentration of half-maximal effect. In a few lines:
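HepG2-CYP2B6-hCAR cells, 2500/well, 4 hr pre-incubation; compound titration, 15 conc.; CITCO 50 nM final; 23 hr, 37 C/5% CO2; CellTiter-Fluor, fluorescence intensity.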

Assay [4] has as its target Nuclear receptor subfamily 1 group I member 3 (Homo sapiens) (UniProt Q14994). Kind of assay: qHTS assay to identify small molecule antagonists of the constitutive androstane receptor (CAR) signaling pathway (AID 1224838).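 Note: HepG2 cells stably expressing hCAR with CYP2B6 luciferase reporter stimulated by CITCO; nearly all actives have a fitted effect of over 40% in size.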 Note: potency is the fitted concentration of half-maximal effect. The procedure, abridged: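 HepG2-CYP2B6-hCAR cells; 4 h pre-incubation; cpd (15 conc) + CITCO 50 nM final; 24 h, 37 C/5% CO2; ONE-Glo, luminescence.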

Assay [5] has the same target. Put plainly: qHTS assay to identify small molecule agonists of the constitutive androstane receptor (CAR) signaling pathway (AID 1224839).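 Note: HepG2 cells stably carrying human CAR and a CYP2B6 luciferase reporter; series mostly up to about 92 µM; nearly all actives have a fitted effect of over 15% in size.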 In a few lines: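 HepG2-CYP2B6-hCAR cells, 2500/well, 4 h pre-incubation; compounds 15 conc.; PK11195 0.75 uM final; 24 h, 37 C/5% CO2; ONE-Glo luciferase read.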
Assay [6] is described as follows: qHTS assay to identify small molecule antagonists of the estrogen related receptor signaling pathway with the pleiotropic PPARgamma coactivator (PGC) from Tox21 10K library - cell viability counter screen (AID 1224840; active = well fitted cell-killing curve with a large enough effect in the repeat runs, not every such curve was filed as active; note: nearly all actives have a fitted effect of over 40% in size; note: potency is the fitted concentration of half-maximal effect). The procedure, abridged:
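PGC/ERR cells, 2,000/well; 6 h pre-incubation 37 C/5% CO2; cpd in DMSO via pin tool; 17.5 h 37 C; CellTiter-Fluor, 30 min; fluorescence.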

Assay [7] concerns the target Thyrotropin receptor (Homo sapiens) (UniProt P16473). Put plainly: qHTS assay to identify small molecule agonists of the thyroid stimulating hormone receptor (TSHR) signaling pathway (AID 1224843; calls by dose curve; note: nearly all actives have a fitted effect of over 45% in size; note: potency is the fitted concentration of half-maximal effect). The procedure, abridged: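 TSHR-expressing HEK293 cells (800 per well) were exposed to compounds for 30 min at room temperature. cAMP was then detected by HTRF competition with cAMP-d2 and anti-cAMP cryptate, read after 1 h at room temperature. Fifteen concentrations, triplicate.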

A short description of assay [8]: qHTS assay to identify small molecule agonists of the estrogen related receptor signaling pathway with the pleiotropic PPARgamma coactivator (PGC) from Tox21 10K library (AID 1224842). Note: nearly all actives have a fitted effect of over 15% in size. In a few lines: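 PGC/ERR reporter cells (NTP line) were seeded 2,000 per well, rested 6 h at 37 C/5% CO2, then pin-dosed with compounds in DMSO for 18 h at 37 C; luciferase read by One-Glo luminescence after 30 min at room temperature.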

A short description of assay [9]: qHTS assay to identify small molecule agonists of the hypoxia (HIF-1) signaling pathway - cell viability counter screen (AID 1224844; calls by dose curve; note: nearly all actives have a fitted effect of over 50% in size; note: potency is the fitted concentration of half-maximal effect). In a few lines: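 ME-180 HRE-bla cells, 2,000/well, 0.5% dialyzed FBS; 5 hr settle, 17 hr compound at 37C/5% CO2; CCF4-AM reporter read first, then CellTiter-Glo luminescence after 30 min RT.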
The nature of assay [10]: qHTS assay to identify small molecule antagonists of the estrogen related receptor signaling pathway with the pleiotropic PPARgamma coactivator (PGC) from Tox21 10K library (AID 1224841; call rule not given here; note: actives are mostly falling curves and most rising ones were filed inactive; nearly all actives have a fitted effect of over 50% in size; note: potency is the fitted concentration of half-maximal effect). In a few lines:
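PGC/ERR cell line, 2,000 cells/well; 6 h pre-incubation 37 C/5% CO2; compounds (DMSO) pinned in; 18 h, 37 C; One-Glo, 30 min RT; luminescence.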

Luciferin 4-monooxygenase (Photinus pyralis), sequence (P08659 whole entry, looked up): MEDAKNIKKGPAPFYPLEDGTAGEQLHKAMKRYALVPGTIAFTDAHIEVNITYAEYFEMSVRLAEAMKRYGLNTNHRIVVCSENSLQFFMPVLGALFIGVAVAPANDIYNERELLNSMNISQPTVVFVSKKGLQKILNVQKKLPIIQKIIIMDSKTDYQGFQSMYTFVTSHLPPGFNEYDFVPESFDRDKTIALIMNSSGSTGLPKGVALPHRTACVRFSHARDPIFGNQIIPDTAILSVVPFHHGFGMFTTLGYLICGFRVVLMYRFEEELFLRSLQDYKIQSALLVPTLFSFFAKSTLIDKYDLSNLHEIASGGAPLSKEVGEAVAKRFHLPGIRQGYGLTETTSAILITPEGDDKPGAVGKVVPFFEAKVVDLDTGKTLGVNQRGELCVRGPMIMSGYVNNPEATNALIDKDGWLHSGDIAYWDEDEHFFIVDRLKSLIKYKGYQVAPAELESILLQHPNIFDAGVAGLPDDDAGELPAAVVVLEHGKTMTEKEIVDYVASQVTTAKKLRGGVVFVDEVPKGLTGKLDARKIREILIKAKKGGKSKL
Nuclear receptor subfamily 1 group I member 3 (Homo sapiens), sequence (Q14994 whole entry, looked up): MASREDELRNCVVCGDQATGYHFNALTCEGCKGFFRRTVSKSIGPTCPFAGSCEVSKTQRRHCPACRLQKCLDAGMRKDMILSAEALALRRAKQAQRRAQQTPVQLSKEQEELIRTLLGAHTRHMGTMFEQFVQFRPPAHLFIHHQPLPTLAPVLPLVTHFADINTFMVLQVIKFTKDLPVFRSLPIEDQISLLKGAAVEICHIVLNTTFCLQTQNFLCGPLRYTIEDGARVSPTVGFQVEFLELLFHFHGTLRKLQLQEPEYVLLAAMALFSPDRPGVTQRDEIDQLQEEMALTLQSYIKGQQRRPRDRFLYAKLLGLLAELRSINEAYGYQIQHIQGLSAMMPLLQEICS
Thyrotropin receptor (Homo sapiens), sequence (P16473 whole entry, looked up): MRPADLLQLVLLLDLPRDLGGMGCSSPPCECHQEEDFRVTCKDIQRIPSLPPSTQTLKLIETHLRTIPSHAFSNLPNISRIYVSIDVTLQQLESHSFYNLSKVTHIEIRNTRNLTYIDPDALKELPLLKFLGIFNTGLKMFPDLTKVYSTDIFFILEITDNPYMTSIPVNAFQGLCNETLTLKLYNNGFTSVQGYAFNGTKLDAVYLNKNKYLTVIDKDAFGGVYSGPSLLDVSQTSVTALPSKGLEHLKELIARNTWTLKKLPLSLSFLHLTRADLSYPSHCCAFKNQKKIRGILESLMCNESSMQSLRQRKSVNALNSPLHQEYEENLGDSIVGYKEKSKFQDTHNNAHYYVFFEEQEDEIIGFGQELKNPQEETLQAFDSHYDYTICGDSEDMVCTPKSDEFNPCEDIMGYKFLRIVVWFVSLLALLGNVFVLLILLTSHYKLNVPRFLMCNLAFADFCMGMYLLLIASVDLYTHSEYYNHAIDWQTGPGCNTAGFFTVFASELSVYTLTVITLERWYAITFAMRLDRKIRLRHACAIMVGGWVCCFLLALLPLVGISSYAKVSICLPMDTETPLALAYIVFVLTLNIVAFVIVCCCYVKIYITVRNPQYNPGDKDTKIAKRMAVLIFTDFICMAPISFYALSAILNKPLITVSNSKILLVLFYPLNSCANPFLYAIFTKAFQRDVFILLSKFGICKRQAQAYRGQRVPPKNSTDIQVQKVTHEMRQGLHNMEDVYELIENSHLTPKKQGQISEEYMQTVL

On to `CCCCCCCC(OC)OC`, for which the Potency result in assay [1], in assay [2], in assay [3], in assay [4], in assay [5] and in assay [6] was “inactive” throughout. Further, the Potency entry in [7] was “inactive”.

Take `CSc1ccc2c(c1)N(CCC1CCCCN1C)c1ccccc1S2` (centres undefined): the Potency result in [1], in assay [4], in assay [5] and in assay [7] was “inactive” throughout. The Potency in assay [2] is 48.4 µM (active); in [3] it was 54.3 µM (active); in assay [6] it was 30.5 µM (active) and 29.8 µM (active).

On to `CC(=O)Oc1ccc(C2(c3ccc(OC(C)=O)cc3)C(=O)Nc3ccccc32)cc1`, for which the Potency entry in [1], in assay [2], in assay [3], in assay [5], in [6] and in assay [8] was “inactive” throughout. For the same compound, the Potency result in [7] is “inactive”. The Potency in assay [4] is 0.168 µM (active).

With `C=CC(=O)OCCN(CC)CC`, the Potency result in [1], in assay [2], in assay [3], in assay [4], in [5] and in assay [6] was “inactive” throughout. Moreover, the Potency result in assay [7] is “inactive”.

With `CC(C)=CCCC(C)CCOC(=O)C(C)C` (centres undefined), the Potency result in [1], in assay [2], in assay [3], in assay [4], in assay [5] and in assay [6] was “inactive” in each case. The Potency result in assay [7] and in assay [9] was “inactive” throughout.

On to `CS(C)(=O)=O`, for which the Potency result in assay [1], in assay [2], in [3], in [4], in assay [5] and in assay [6] was “inactive” in each case. In addition, the Potency entry in assay [8], in assay [7] and in assay [9] was “inactive” in each case.

With `C/C=C/C(=O)Oc1c(CCCCCC(C)C)cc([N+](=O)[O-])cc1[N+](=O)[O-]`, the Potency result in [1], in assay [5], in assay [8] and in assay [7] was “inactive” each time. Besides, the Potency in assay [2] was 19.3 µM (active); in assay [3] it was 21.7 µM (active); in [4] it was 30.6 µM (active); in assay [6], 27.3 µM (active); in [9], 17.4 µM (active).

With `ClC/C=C\CCl`, the Potency result in assay [10] and in assay [8] was “inactive” each time.

Take `C=C1C(C)(C)[C@@]2(Cl)C(Cl)[C@]1(Cl)C(Cl)(Cl)C2(Cl)Cl` (some centres undefined): the Potency in [10] is 53.5 µM (active). Besides, the Potency entry in [8] was “inactive”.

With `CCOC(/C=C(\C)CCC=C(C)C)OCC`, the Potency entry in assay [1], in assay [2], in assay [3], in [4], in assay [6] and in [8] was “inactive” throughout. Moreover, the Potency entry in assay [9] is “inactive”.

With `Cc1cccc(N(C)C)c1`, the Potency entry in assay [1], in [2], in assay [3], in assay [4], in assay [6] and in assay [10] was “inactive” throughout. Further, the Potency entry in assay [8], in assay [7] and in [9] was “inactive” in each case.

With `C[C@@H]1CC[C@H]2C(C)(C)[C@H]3C[C@@]12CC[C@@]3(C)O`, the Potency entry in assay [1], in [2], in [3], in assay [4], in assay [6] and in assay [8] was “inactive” each time. Moreover, in [9], the Potency result was “inactive”. Besides, the Potency in assay [10] and in [7] was 54.4 µM (active) each time.

For the compound `CCc1c(Br)c(Br)c(Br)c(Br)c1Br`, the Potency result in [1], in assay [2], in assay [3], in assay [4], in [6] and in assay [9] was “inactive” throughout.

For the compound `CCOC(OCC)C(=O)c1ccccc1`, the Potency entry in assay [1], in [2], in assay [3], in assay [4], in assay [6] and in [10] was “inactive” each time. Besides, the Potency entry in assay [9] was “inactive”.

Regarding `O=C[C@H](O)[C@H](O)[C@H](O)CO`, the Potency result in assay [1], in assay [2], in assay [3], in [4], in assay [6] and in [9] was “inactive” throughout.

Regarding `CC1=C(/C=C/C(C)=C/C=C/C(C)=C/C(=O)Nc2ccc(O)cc2)C(C)(C)CCC1`, the Potency entry in [1], in [5] and in [8] was “inactive” each time. Moreover, the Potency in assay [2] is 23.7 µM (active); in [3] it was 29.8 µM (active); in assay [6], 28 µM (active) and 13.3 µM (active); in assay [7], 22.2 µM (active) and 11.9 µM (active); in [9], 22.4 µM (active) and 19 µM (active).

With `COc1cc(C(=O)NS(=O)(=O)c2ccccc2C)ccc1Cc1cn(C)c2ccc(NC(=O)OC3CCCC3)cc12`, in assay [1], the Potency was 27.5 µM (active). In addition, the Potency entry in assay [2], in assay [3], in assay [4], in assay [6], in assay [8] and in assay [7] was “inactive” in each case.

Consider `CCCCCCCCCCCCN(CCO)CCO`, for which the Potency entry in assay [1] and in assay [8] was “inactive” each time. Also, the Potency is 68.3 µM (active) in [2], 68.3 µM (active) in [3], 68.3 µM (active) in [4] and 60.9 µM (active) in [6].
